According to the supplement of paper PMC7156485:

Experiments:
Conditions in all cases: concentration: 10 µM; 24 h
HCC1569 [1] = assay: cell number relative to DMSO (% of DMSO); higher = more cells (less growth inhibition / toxicity)
How it was run: (§1)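 H1.0 nuclear intensity or cell number is stated as percent of the plate control, based on the median of replicates, and HCC1569 values were smoothed for positional effects. These came from HCC1569 and TDF cells treated with compounds at 10 µM for 24 h at 37 °C in triplicate, then fixed in 3.7% formaldehyde and stained with a rabbit anti-H1.0 antibody, an AlexaFluor 647 secondary and DAPI.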

TDF [2] = assay: as above
How it was run: as §1

TDF [3] = assay: H1.0 immunofluorescence intensity relative to DMSO (% of DMSO); higher = stronger H1.0 induction, active = 120 or more
How it was run: as §1

HCC1569 [4] = assay: H1.0 immunofluorescence intensity relative to DMSO (% of DMSO); higher = stronger H1.0 induction, active = 140 or more
How it was run: as §1
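For H1.0 immunofluorescence intensity relative to DMSO in this document: TDF is a line of transformed human dermal fibroblasts of mesenchymal origin.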
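For cell number relative to DMSO in this document: TDF denotes transformed human dermal fibroblasts of mesenchymal origin.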

| Compound | cell number (HCC1569 [1]) | cell number (TDF [2]) | H1.0 immunofluorescence intensity (TDF [3]) | H1.0 immunofluorescence intensity (HCC1569 [4]) |
| --- | --- | --- | --- | --- |
| O=C(O)C=Cc1ccc(Cn2ccnc2)cc1 [Ozagrel] | 100 | 101 | 93.8 (inactive) | 104 (inactive) |
| CN(C)NN=C1N=CN=C1C(N)=O [Dacarbazine] | 102 | 102 | 97.8 (inactive) | 101 (inactive) |
| CCCCCCCCCCCCCC(=O)NC(C)C(O)c1ccccc1 [L-erythro MAPP] | 97.3 | 103 | 98 (inactive) | 108 (inactive) |
| CCCCCCCCOC(=O)C=Cc1ccc(O)c(O)c1 [n-Octyl caffeate] | 54.1 | 78.8 | 93.6 (inactive) | 120 (inactive) |
| CNCCC=C1c2ccccc2CCc2ccccc21.Cl [Nortriptyline hydrochloride] | 88.9 | 93.9 | 109 (inactive) | 117 (inactive) |
| CN(Cc1cc(Br)cc(Br)c1N)C1CCCCC1 [Bromhexine] | 98.8 | 110 | 88.6 (inactive) | 123 (inactive) |
| C=CC1CN2CCC1CC2C(O)c1ccnc2ccc(OC)cc12.C=CC1CN2CCC1CC2C(O)c1ccnc2ccc(OC)cc12.O=S(=O)(O)O (stereo unspecified) [Quinidine sulfate] | 99 | 99.9 | 95.4 (inactive) | 112 (inactive) |
| O=c1cc(-c2ccccc2)oc2cc(O)ccc12 [7-Hydroxyflavone] | 103 | 104 | 96.8 (inactive) | 88.8 (inactive) |
| Cc1cnc(Nc2ccc(OCCN3CCCC3)cc2)nc1Nc1cccc(S(=O)(=O)NC(C)(C)C)c1 | 67.1 | 43.3 | 116 (inactive) | 189 (active) |
| CN(C)c1ccc(O)c2c1CC1CC3C(N(C)C)C(=O)C(C(N)=O)=C(O)C3(O)C(=O)C1=C2O.Cl (stereo unspecified) | 99.2 | 96.9 | 95.5 (inactive) | 91.5 (inactive) |
| CCC1(c2ccccc2)C(=O)NCNC1=O [Primidone] | 102 | 97.2 | 98 (inactive) | 102 (inactive) |
| C=C(c1ccc(C(=O)O)cc1)c1cc2c(cc1C)C(C)(C)CCC2(C)C [Bexarotene] | 104 | 103 | 84 (inactive) | 111 (inactive) |
| CC(N)C1CCC(C(=O)Nc2ccncc2)CC1.Cl.Cl (stereo unspecified) | 110 | 106 | 87.3 (inactive) | 90.1 (inactive) |
| CC1CCN(CCC2CCCN2S(=O)(=O)c2cccc(O)c2)CC1.Cl (stereo unspecified) | 102 | 109 | 92.1 (inactive) | 107 (inactive) |
| NS(=O)(=O)c1ccc(S(=O)(=O)Nc2cccc3c(Cl)c[nH]c23)cc1 [N~1~-(3-chloro-1H-indol-7-yl)-1,4-benzenedisulfonamide] | 95.3 | 103 | 96.2 (inactive) | 107 (inactive) |
| Clc1ccc(CON=C(Cn2ccnc2)c2ccc(Cl)cc2Cl)c(Cl)c1 [Oxiconazole] | 99.8 | 101 | 98.4 (inactive) | 113 (inactive) |
| O=C(O)c1ccc(O)c(O)c1 [Protocatechuic acid] | 100 | 106 | 91.4 (inactive) | 91.3 (inactive) |
| CC1(C)CCC(C)(C)c2cc(C3(c4ccc(C(=O)O)cc4)OCCO3)ccc21 | 100 | 99 | 92.3 (inactive) | 92.2 (inactive) |
| NC(C(=O)O)C(O)C(=O)O (racemic) [DL-threo-beta-hydroxyaspartic acid] | 101 | 110 | 96.7 (inactive) | 95.9 (inactive) |
| O=c1[nH]c(=O)n(C2CC(O)C(CO)O2)cc1Br (stereo unspecified) [5-Bromo-2'-deoxyuridine] | 99 | 106 | 95.7 (inactive) | 105 (inactive) |
| COC(=O)c1cnn(-c2ccc(F)cc2F)c1/C=N/NC(=S)NC(C)(C)C | 95.9 | 101 | 99 (inactive) | 102 (inactive) |
| Cl.Clc1cccc(Cl)c1NC1=NCCN1 [Clonidine.HCl] | 103 | 100 | 84.7 (inactive) | 101 (inactive) |
| CC(C)(ON=C(C(=O)NC1C(=O)N2C(C(=O)[O-])=C(C[n+]3ccccc3)CSC12)c1csc(N)n1)C(=O)O (stereo unspecified) [Ceftazidime] | 103 | 103 | 90.2 (inactive) | 108 (inactive) |
| CC12C=Cc3occc3C1CCC13CC(=O)C(CCC12)C3 (stereo unspecified) [16-Oxokahweol] | 97.7 | 98.5 | 91.4 (inactive) | 99.3 (inactive) |
